Activity calls are given as the source filed them. The calls were made as follows: active = hit-call score of the fitted dose curve at least 0.9, where 1 is the maximum; inactive = score below 0.9.
Assay: ATG_EGR_CIS: Attagene CIS-FACTORIAL HepG2 Assay for human Early Growth Response 1 (EGR1) (AID 2282938)
Settings: HepG2 Attagene CIS-FACTORIAL EGR reporter mRNA; actives raise or lower the signal
Procedure: ATG_CIS is a cell-based, multiplexed-readout assay that uses HepG2, a human liver cell line, with measurements taken at 24 hours after chemical dosing in a 24-well plate.ATG_EGR_CIS is one of 52 assay component(s) measured or calculated from the ATG_CIS assay. It is designed to make measurements of mRNA induction, a form of inducible reporter, as detected with fluorescence intensity signals by Reverse transcription polymerase chain reaction (RT-PCR) and Capillary electrophoresis technology.Data from the assay component ATG_EGR_CIS was analyzed into 1 assay endpoint. This assay endpoint, ATG_EGR_CIS, was analyzed with bidirectional fitting relative to DMSO as the negative control and baseline of activity. Using a type of inducible reporter, measures of mRNA for gain or loss-of-signal activity can be used to understand the reporter gene at the transcription factor-level as they relate to the gene EGR1. Furthermore, this assay endpoint can be referred to as a primary readout, because this assay has produced multiple assay endpoints where this one serves a reporter gene function. To generalize the intended target to other relatable targets, this assay endpoint is annotated to the dna binding intended target family, where the subfamily is zinc finger.
Human liver HepG2 cells are transiently transfected with multiple reporter transcription units (MRTUs) in 6-well plates using FuGene 6 reagent (Roche; 3 ml FuGene/1 mg DNA). The MRTU constructs are regulated by a cis-regulating element (promoter). […] A major difference between the CIS and TRANS system is that in CIS activities of endogenous TFs are measured, whereas the TRANS assay evaluates changes in activities of exogenous, chimeric NR-Gal4 proteins. […] At the end of 24 hour incubation, total RNA was isolated using TriZol reagent (Invitrogen). The isolated RNA is then reverse-transcribed using oligo(dT) primer and Mo-MLV reverse transcriptase (Invitrogen) with DNAse I (Ambion) treatment for 30 min. The one-tenth of the produced cDNA was amplified by PCR using Taq DNA polymerase (Invitrogen) and two reporter sequence-specific primers. The PCR products were fluorescently labeled by primer extension with 6-arboxyfluorescein (6-FAM) 5'-labeled reporter sequence-specific primer (2 min at 95 C, 20 s at 68 C and 10 min at 72 C) and these products were digested with 5U of HpaI (New England Biolabs) for 2h at 37 C. The fragments were purified using Qiaquick PCR columns (Qiagen), analyzed on an ABI 3130xL genetic analyzer (Applied Biosystems) with peak positions identified by using a set of X-rhodamine (ROX)-labeled MapMarker1000 molecular weight standards (BioVentures). The raw capillary electrophoresis data was processed using Attagraph software (Attagene).

outcome, inactive:
OCCc1ccncc1
O=C(Nc1ccccc1)c1ccccc1O
CCOC(=O)CC
Cc1ccc(N)c([N+](=O)[O-])c1
CC1=CC[C@H]2C[C@@H]1C2(C)C
CCCCCCCCCCCCCCCC[N+](C)(C)CC
Cc1cc(C)c(C)c(O)c1
c1ccc(CNCc2ccccc2)cc1
Cc1ccc2c(c1)C(=O)c1ccccc1C2=O
O=c1n(CCO)c(=O)n(CCO)c(=O)n1CCO
CCN(CCC#N)c1ccc(N=Nc2c(Cl)cc([N+](=O)[O-])cc2Cl)cc1
CCCCCCC(O)CO (stereo not given)
CC(C)c1ccc(C=O)cc1
O=C1CCCN1CCO
NC(=O)C1CO1 (stereo not given)
O=C(C=Cc1ccccc1)OCc1ccccc1
O=[N+]([O-])c1ccc(CO)cc1
CC(C)(C)c1ccc(-c2ccc(C(C)(C)C)cc2)cc1
CC(C)CCCCCOC(=O)CCS
FC(F)=C(F)OC(F)(F)C(F)(F)C(F)(F)F
NC(=O)N=NC(N)=O
C#CC1(O)CC[C@H]2[C@@H]3CCC4=CCCC[C@@H]4[C@H]3CC[C@@]21C (stereo not given in full)
C(=CC=Nc1ccccc1)C=CNc1ccccc1
C=C1[C@H]2CC[C@@H]3[C@H]2C(C)(C)CCC[C@]13C
COc1cc(C)ccc1C(C)C
CC(C)=CC1CC(C)CCO1 (stereo not given)
CC(=O)C=CC1C(C)=CCC(C)C1(C)C (stereo not given)
COc1ccc([C@@H]2CC(=O)c3c(O)cc(O[C@@H]4O[C@H](CO[C@@H]5O[C@@H](C)[C@H](O)[C@@H](O)[C@H]5O)[C@@H](O)[C@H](O)[C@H]4O)cc3O2)cc1OC
C[C@]12C=CC(=O)C=C1CC[C@@H]1[C@@H]2[C@@H](O)C[C@@]2(C)[C@H]1CC[C@]2(O)C(=O)CO
C1=CCCC1
Cc1ccc2oc(=O)ccc2c1
SCCc1cnccn1
CCc1ccc2c(c1)C(=O)c1ccccc1C2=O
CCCCCCCCCCOC(C)=O
CCCNC(=O)NS(=O)(=O)c1ccc(Cl)cc1
COc1c2ccoc2cc2oc(=O)ccc12
CCCCCCCCCCOS(=O)(=O)O

AC50, active:
CC(C)(c1cc(Br)c(OCCO)c(Br)c1)c1cc(Br)c(OCCO)c(Br)c1 10.5 µM
Nc1ccc(N=Nc2ccccc2)c(N)n1 70.5 µM
O=C1Nc2ccccc2C1(c1ccc(O)cc1)c1ccc(O)cc1 71.7 µM
